# KB-V1 cytotox: KB-V1 MDR subline cytotoxicity; actives 3.4% (n = 400,000); Potency, µM (highest dose often 46.1 µM), hits mostly cytotoxic; AID 1347076; KB-V1 MDR cells viability, CellTiter-Glo, 72 h; further: potency means the concentration at half of the fitted maximal effect; on the % scale 0 is the no-effect control and ±100 the full control effect; nearly all actives have a fitted effect of over 60% in size
#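 Potencies derive from concentration-effect curves fitted to normalized luminescence (CellTiter-Glo) of KB-V1 cells treated for 72 h at 37 degrees C in phenol-red-free DMEM containing 10% FBS.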
# KB-3-1 cytotox: KB-3-1 parental cell cytotoxicity; Potency, µM (series often up to 46.1 µM), most hits filed as cytotoxic; AID 1347075; KB-3-1 viability, CellTiter-Glo ATP luminescence, 72 h; actives 1.4% (n = 400,000); further: potency means the concentration at half of the fitted maximal effect; on the % scale 0 is the no-effect control and ±100 the full control effect; nearly all actives have a fitted effect of over 60% in size
#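 Cytotoxicity in the drug-sensitive parental line KB-3-1 was scored as loss of CellTiter-Glo luminescence following 72 h incubation with compound. Values come from curve fitting of normalized concentration-response data.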
# MCF10A rereplic: DNA re-replication induction in MCF 10a cells; actives 2.9% (n = 350,000); Potency, µM (highest dose often 46.1 µM), without a hit: at the top dose activity, positive = re-replication, usual class: activators; MCF 10A DNA re-replication, Hoechst nuclear intensity, 48 h; further: potency means the concentration at half of the fitted maximal effect; % of control where 0% means no effect; nearly all actives have a fitted effect of over 50% in size
# S-ASM inh: human S-ASM enzyme inhibition | P17405 | placental ASM, HMU-PC fluorogenic substrate, 60 min | Potency, µM (doses to about 57.5 µM), for the others: at the top dose activity change, negative = inhibition, hits mostly inhibitors | actives 0.006% (n = 340,000); further: potency means the concentration at half of the fitted maximal effect
# Target sequence (P17405 47-631 limits assumed): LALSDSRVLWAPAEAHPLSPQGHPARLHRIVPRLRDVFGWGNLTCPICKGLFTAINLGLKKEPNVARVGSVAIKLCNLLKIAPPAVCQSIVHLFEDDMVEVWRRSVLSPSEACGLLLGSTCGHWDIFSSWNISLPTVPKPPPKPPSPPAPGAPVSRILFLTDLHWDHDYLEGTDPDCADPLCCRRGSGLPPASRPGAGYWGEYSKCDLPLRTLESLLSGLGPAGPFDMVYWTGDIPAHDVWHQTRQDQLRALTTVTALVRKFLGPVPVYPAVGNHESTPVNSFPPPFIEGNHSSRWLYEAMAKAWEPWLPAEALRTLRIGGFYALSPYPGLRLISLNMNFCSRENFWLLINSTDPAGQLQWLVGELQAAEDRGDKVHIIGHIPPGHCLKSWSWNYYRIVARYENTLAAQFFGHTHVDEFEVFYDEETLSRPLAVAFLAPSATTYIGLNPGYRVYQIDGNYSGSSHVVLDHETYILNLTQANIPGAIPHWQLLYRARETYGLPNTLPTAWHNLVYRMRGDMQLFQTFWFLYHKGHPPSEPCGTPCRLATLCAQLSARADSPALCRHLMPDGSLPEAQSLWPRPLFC
#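 Steps: dispense placental human ASM, pin compound, wait 10 min at room temperature, add HMU-PC0 substrate at 9 uM final, incubate 60 min at 37 °C, add stop solution raising pH to 10, read fluorescence.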
# Giardia kill: kills Giardia lamblia | Giardia lamblia trophozoite viability | activity change, % at 7.66 µM, hits read low | actives 0.15% (n = 340,000) | AID 540267; in the data active means activity change below about -80%; inconclusive means between about -30% and that limit;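 further: parasites exposed to compound for two days anaerobically before the ATP read; on the % scale 0 is the no-effect control and ±100 the full control effect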
#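 Anaerobic 48 hrs incubation at 37 deg C of 100 trophozoites/well with test compounds; ATPLite 1-Step luminescence, 15-30 min RT, reports cellular ATP as viability.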
# SW480 rerep: inducers of DNA re-replication in SW480 colon cancer cells; SW480 DNA re-replication, Hoechst DNA content imaging, 48 h; Potency, µM (highest dose often 46.1 µM), for the others: top-dose re-replication activation, actives largely listed as activators; actives 1.8% (n = 340,000); further: potency means the concentration at half of the fitted maximal effect; % of control where 0% means no effect; nearly all actives have a fitted effect of over 55% in size
#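 First, 250 cells per well were seeded. Next, compound or vehicle (23 nL) was pinned in, plates sat 48 hr at 37 C. Finally Hoechst was added for 40 min before fluorescence scanning.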
# An asterisk follows results filed as active; i = inactive; ? = inconclusive; . = no result given; ! = not active in a repeat; [ ] = remark or other dose. In the library only some 6.9% were active in any assay of this set; here they are far more common. Unless noted, the call rests on the fitted dose curve; in most records, active means well fitted curve in the direction sought with a large enough effect; inconclusive means small, poorly fitted or top-dose-only effect, or another doubt; inactive means no such curve, though single readings can be large; an effect the other way counts as inactive or inconclusive.
SMILES,KB-V1 cytotox,KB-3-1 cytotox,MCF10A rereplic,S-ASM inh,Giardia kill,SW480 rerep
CCOC(=O)c1cc2c(=O)n3ccccc3nc2n(C(C)C)c1=NC(=O)c1cc2ccccc2o1,i,i,.,.,.,.
O=C(CCCCN1CCCCC1)c1ccc2c(c1)Cc1ccccc1-2,i,i,-3%,2%,9,-21%
Cn1c(=O)n(C)c2cc(CNCc3ccc(F)cc3)ccc21,i,i,.,.,.,.
COc1ccccc1CNC(=O)c1cnc2sc(N3CCCCC3)nn2c1=O,?,i,.,.,.,.
COc1nc(OC)nc(N2CCC(C(=O)NCc3cccs3)CC2)n1,18µM*,i,-2%,2%,-6,-16%
O=C(Nc1nc2ccc(F)cc2s1)C1=COCCO1,12µM*,?,0%,9%,-9,-5%
CCCCC[n+]1ccn(-c2nc3ccccc3nc2[N-]S(=O)(=O)c2ccccc2)c1,i,i,2%,i,-12,-6%
O=C1CCCC2=C1C1(CCCCC1)N=C(Nc1nc3ccccc3s1)N2,i,i,10µM*,327%,-5,15%
CCOc1ccc(NS(=O)(=O)c2ccc3[nH]cc(C(=O)N(C)C4CCCCC4)c(=O)c3c2)cc1,?,i,.,.,.,.
CCOc1ccc(CN2C(=O)c3ccccc3Sc3ccc(C(=O)NC4CCC(C)CC4)cc32)cc1 (configuration not stated),i,i,.,.,.,.
CCOc1ccc2nc(NC(=O)c3nc(SCc4ccc(C)cc4)ncc3Cl)sc2c1,i,?,.,.,.,.
O=C(Nc1cccc(C(F)(F)F)c1)c1cc(-c2ccc3c(c2)OCCO3)on1,i,i,.,.,.,.
CCCCn1cnc2c(SCc3cccc(F)c3)nc(N)nc21,i,?,-33%,-2%,-9,4%
O=C1Oc2ccccc2C(=O)C1C(CC(O)c1ccc(-c2ccc(Br)cc2)cc1)c1ccccc1 (configuration not stated),.,.,30µM*,.,.,-3%
CC(=O)Oc1cccc(C)c1,.,.,-1%,.,.,4%
O=C(/C=C/c1ccc(F)cc1)NC(=S)NNC(=O)c1cnccn1,?,5.8µM*,4%,-6%,0,14%
COc1ccc(C2=NN(C(=O)CN3CCCCC3)C(c3ccc(C)cc3)C2)cc1 (configuration not stated),?,i,-3%,-2%,-16,-10%
COc1cc2nc(Nc3ccc(C)c(Cl)c3)nc(N)c2cc1OC,?,i,21µM*,5%,-12,21µM*
O=C(COC(=O)Cc1ccc(F)cc1)NCc1ccco1,i,i,3%,1%,37,12µM*
CCC(C)NC(=O)CSc1nc2cc3c(cc2c(=O)n1Cc1ccc(C(=O)NCCc2ccc(OC)c(OC)c2)cc1)OCO3 (configuration not stated),.,.,.,.,-8,.
O=C1c2oc3ccccc3c(=O)c2C(c2cccnc2)N1Cc1ccco1 (configuration not stated),7.3µM*,i,17%,2%,-1,-9%
COc1ccc(Cl)cc1NC(=O)c1c(NCc2ccc(C)o2)sc2c1CCCCC2,i,i,.,.,.,.
COC(=O)c1c(NC(=O)COc2ncnc3ccccc23)sc(C)c1C,15µM*,i,-3%,-11%,-6,-6%
COc1ccc(C2Oc3ccccc3C3=C2C(c2cccs2)n2ncnc2N3)cc1 (configuration not stated),5.8µM*,5.8µM*,?,148%,-3,?
NC(=O)c1nnn(Cc2cc(Cl)c(C(=O)c3ccc(Cl)cc3)c(Cl)c2)c1N,8.2µM*,?,.,.,.,.
SMILES,KB-V1 cytotox,KB-3-1 cytotox,MCF10A rereplic,S-ASM inh,Giardia kill,SW480 rerep
Cc1cc(C)c(C#N)c(SCc2nc3ccccc3[nH]2)n1,i,i,13µM*,55%,14,18µM*
O=C(Nc1cc(S(=O)(=O)N2CCCCC2)ccc1Cl)c1ccccc1NS(=O)(=O)c1ccc(F)cc1,?,4.6µM*,?,24%,0,?
c1ccc(CNc2nc(CN3CCOCC3)nc3scc(-c4ccccc4)c23)cc1,i,i,-8%,0%,3,-13%
COc1ccc(-c2nc3cc(NC(=O)COc4ccc(F)cc4)ccc3o2)cc1,i,i,.,.,.,.
CSc1ccc(OC2CCN(Cc3ccccc3)CC2)cc1,16µM*,i,?,1%,1,?
Cc1ccc(C[n+]2cc(-c3ccc(Cl)cc3)n3c2CCC3)cc1,?,6.5µM*,11%,1%,7,2%
Cc1occc1C(=O)N/N=C/C=C\c1ccccc1[N+](=O)[O-],i,i,1%,-4%,22,0%
CC(=O)Nc1ccc(-c2cc(C(=O)O)c3c(-c4ccccc4)[nH]nc3n2)cc1,i,i,.,.,.,.
Cc1ccc(NC(=O)N2CCN(c3nnc(C)c4c(C)n(-c5ccccc5)nc34)CC2)cc1Cl,i,i,.,.,.,.
FC(F)(F)c1cccc(-n2c(Cn3nnc4ccccc43)n[nH]c2=S)c1,i,i,-1%,0%,14,2.6µM*
Cc1cccc(N=C2NC(=O)/C(=C/c3cccn3C)S2)c1,5.8µM*,?,?,-10%,-9,?
O=c1[nH]c(S)nc2sc3c(c12)CCCC3,i,i,?,-9%,0,0%
CCOC(=O)CCN(Cc1cccs1)S(=O)(=O)c1ccc(Cl)cc1,15µM*,i,0%,-3%,-6,-7%
Cc1ncc([N+](=O)[O-])n1CCOC(=O)C12CC3CC(CC(C3)C1)C2,i,i,10%,0%,?,-4%
CNS(=O)(=O)c1cccc(C(=O)OCc2cc(Cl)cc3c2OCOC3)c1,18µM*,i,?,-6%,1,15%
Cc1cc(CN(C)C(=O)CC2C(=O)NCCN2Cc2ccc(-c3ccccc3)cc2)on1 (configuration not stated),i,i,3%,5%,-14,-4%
[2H]c1c([2H])c([2H])c(C(=O)c2sc(N3CCCCCC3)nc2-c2ccccc2)c([2H])c1[2H],i,?,9.2µM*,-10%,-9,1%
COc1cc(OC)cc(C(=O)NCC(=O)Nc2ccc(-c3ccccc3)cc2)c1,i,?,4.6µM*,-12%,-3,8.2µM*
CCC(C)c1ccc(NC(=S)NCc2ccccc2OC)cc1 (configuration not stated),?,i,18µM*,0%,-11,11%
CC(=O)N1CCOCC1c1cc(C(=O)Nc2ccccc2)no1 (configuration not stated),i,i,.,.,.,.

# Compound activity (PubChem BioAssay)
